# HSP90 refold inh: HSP90 inhibitors, primary screen, cell lysate, luminescence | Heat shock protein HSP 90 (rabbit reticulocyte lysate; luciferase refolding) | Rabbit reticulocyte lysate, luciferase refolding luminescence, 3 h | inhibition, % at 5.6 µM | 290,000 compounds, 0.91% hits;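 active means inhibition above the screen-wide mean plus 3 SD, computed separately per campaign, cut at about 16% in these data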;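 further: 0% = DMSO wells and 100% = 60 µM geldanamycin wells; inhibitors lower the luminescence because luciferase stays unfolded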
# SENP7 block: SENP7 protease inhibitors, primary screen, biochemical, luminescence, uHTS | Sentrin-specific protease 7 (Homo sapiens), Q9BQF6 | recombinant SENP7, Z-RLRGG-aminoluciferin luminescence, 40 min | inhibition, % at 5 µM | 330,000 compounds, 1.5% hits | AID 434973, 2010;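 active means inhibition above about 50% at the single test dose, limit read from the data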;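 further: plate controls were DMSO with enzyme for no effect and no enzyme buffer wells for full effect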
# Target sequence (Q9BQF6 706-1050 limits assumed): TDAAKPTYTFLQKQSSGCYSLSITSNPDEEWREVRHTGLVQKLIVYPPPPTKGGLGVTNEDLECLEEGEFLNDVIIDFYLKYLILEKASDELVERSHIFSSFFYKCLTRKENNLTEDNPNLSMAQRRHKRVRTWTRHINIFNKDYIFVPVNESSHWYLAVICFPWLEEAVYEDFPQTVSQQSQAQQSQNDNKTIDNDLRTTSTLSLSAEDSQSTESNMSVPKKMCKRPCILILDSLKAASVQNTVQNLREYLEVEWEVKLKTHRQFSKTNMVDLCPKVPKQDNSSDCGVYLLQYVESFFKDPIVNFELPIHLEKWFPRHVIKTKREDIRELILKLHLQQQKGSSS
# Platelet DG rel: inhibitors of platelet dense granule secretion, primary screen, cell-based, MLPCN, human platelets | 300,000 compounds, 0.22% hits | AID 1663, 2009 | inhibition, %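 (compounds screened at 7.5 µM in platelet-rich plasma)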 | human platelet-rich plasma, SFLLRN dense granule ATP release, luminescence;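 active means mean replicate score, as percent of positive control, at or above 50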
# SENP8 block-1: human SENP8 protease inhibitors, primary screen, biochemical, fluorescence, Nedd8 protein substrate, uHTS | AID 602440, 2012 | recombinant SENP8 | inhibition, % at 20 µM | 360,000 compounds, 0.64% hits | Sentrin-specific protease 8 (Homo sapiens), Q96LD8; in the data active means inhibition mostly above about 40%, no sharp cut-off; inactive means mostly below about 27%
# SENP8 block-2: SENP8 protease inhibitors, primary screen, biochemical, luminescence. Sentrin-specific protease 8 (Homo sapiens), Q96LD8. purified SENP8, Z-RLRGG-aminoluciferin cleavage. inhibition, % at 10 µM. 330,000 compounds, 1.2% hits; in the data active means inhibition above about 50%
# SENP6 block: SENP6 protease inhibitors, primary screen, biochemical, luminescence, uHTS. Sentrin-specific protease 6 (Homo sapiens), Q9GZR1. inhibition, % at 10 µM. 330,000 compounds, 1.8% hits. Recombinant SENP6 catalytic domain, aminoluciferin luminescence. AID 2599, 2010;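 active means inhibition above about 50% at the single tested dose, limit read from the data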;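 further: plate controls were DMSO wells with enzyme for no effect and DMSO wells lacking enzyme for full effect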
# SENP8 conf: SENP8 protease inhibitors, retest, confirmation, biochemical, luminescence, single concentration; 6,200 compounds, 40% hits; Recombinant SENP8, Z-RLRGG-aminoluciferin luminescence, 60 min; inhibition, % at 12.5 µM; shares compounds with SENP7 block;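 active means mean inhibition across replicates above about 50%, limit read from the data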
# SENP6 conf: SENP6 protease inhibitors, confirmation, biochemical, luminescence, single concentration; shares compounds with SENP7 block; recombinant SENP6, Z-RLRGG-aminoluciferin luminescence; inhibition, % at 12.5 µM; 6,200 compounds, 58% hits; AID 488915, 2010
# SENP7 confirm: SENP7 protease inhibitors, retest, confirmation, biochemical, luminescence, single concentration; recombinant SENP7, Z-RLRGG-aminoluciferin luminescence, 40 min; shares compounds with SENP7 block; 6,200 compounds, 69% hits; inhibition, % at 12.5 µM
# Casp3 select: caspase-3 protease inhibitors, confirmation, selectivity assay for SENP inhibitor project, biochemical, single concentration. shares compounds with SENP7 block. purified caspase-3, Z-DEVD-aminoluciferin luminescence, 60 min. inhibition, % at 12.5 µM. 6,200 compounds, 60% hits;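 active means mean inhibition above about 50%, limit read from the data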;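 further: plate controls were enzyme with DMSO for no effect and wells without caspase-3 for full effect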
# Target sequence (P42574 28-227 limits assumed): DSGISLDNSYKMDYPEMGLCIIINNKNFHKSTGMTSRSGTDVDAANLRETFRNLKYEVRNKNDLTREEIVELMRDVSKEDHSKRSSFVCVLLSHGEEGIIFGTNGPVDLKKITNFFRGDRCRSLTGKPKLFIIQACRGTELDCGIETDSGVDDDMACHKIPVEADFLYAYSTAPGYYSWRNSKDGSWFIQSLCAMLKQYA
# SENP luc ctr: counter-screen for SENP inhibitors: luminescence interference | shares compounds with SENP7 block | Pre-incubated SENP8/Z-RLRGG-aminoluciferin, luciferase luminescence interference | inhibition, % at 12.5 µM | 6,200 compounds, 39% hits | AID 488919;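 active means mean inhibition above about 50% when retested at one dose, limit read from the data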;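 further: plate controls were DMSO wells with completed reaction for no effect and substrate without enzyme for full effect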
# Starred values were filed as active, the others as inactive; u = inconclusive; x = not tested or not shown. Compounds with a hit are over-represented: about 2.8% of the library has one in this group of screens.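 How the source made its calls, unless noted: active means mean inhibition above about 50% in the one-dose retest (limit read from the data); inactive means the rest.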
SMILES,HSP90 refold inh,SENP7 block,Platelet DG rel,SENP8 block-1,SENP8 block-2,SENP6 block,SENP8 conf,SENP6 conf,SENP7 confirm,Casp3 select,SENP luc ctr
Cc1cc(=O)[nH]c(N/N=C/c2c(C)nn(-c3ccccc3)c2Cl)n1,0,-4,0,30,0,6,x,x,x,x,x
COCc1cc(=O)[nH]c(SCCS(=O)(=O)c2ccc(Cl)cc2Cl)n1,3,2,-3,-1,-1,-6,x,x,x,x,x
COc1cc(OC)c(C(=O)Oc2ccc3c(c2)OCO3)cc1OC,-3,9,11,14,4,8,x,x,x,x,x
O=C(/C=C/Nc1ccc(F)cc1)c1ccc(Br)cc1,3,79*,6,-166,37,1,4,8,12,36,-3
O=C(CSc1nnc2ccccn12)Nc1ccc2c(c1)OCO2,-2,-2,-6,9,-1,7,x,x,x,x,x
CCOC(=O)c1c(C)oc2ccc(NS(=O)(=O)c3cccs3)cc12,2,77*,0,6,8,-11,-10,-2,-1,0,-5
COc1ccc(NC(=O)c2ccc(OCC3CCCO3)cc2)cc1Cl (stereo not given),x,67*,x,-1,38,55*,8,40,73*,39,4
O=C(N=Nc1c(O)[nH]c2ccccc12)c1ccco1,2,62*,3,20,24,60*,49,46,83*,80*,33
O=C1COc2ccc(OCc3ccc(F)cc3)cc21,5,64*,10,12,48,71*,68*,67*,89*,76*,50*
CC1(C(=O)NCc2cccnc2)CCN1C(=O)c1cccc(F)c1 (stereo not given),x,x,x,16,x,x,x,x,x,x,x
COC1=CC(=O)C(O)=C(CCCCCCC/C=C/CCCCCCCC2=C(O)C(=O)C=C(OC)C2=O)C1=O,x,-3,8,28,28,3,x,x,x,x,x
c1csc(-c2cn3ccc4ccccc4c3n2)c1,1,86*,1,-436,80*,89*,11,90*,99*,82*,84*
CCN(CC)CC(=O)n1c2c(c3ccccc31)CCCC2,-4,7,u,11,0,-3,x,x,x,x,x
O=C(CCCN1C(=O)/C(=C/c2ccccc2Cl)SC1=S)N1CCOCC1,8,88*,-3,8,86*,80*,32,55*,64*,63*,34
Cc1cc(C(=O)COC(=O)C2=COCCO2)c(C)n1-c1ccccc1,x,85*,x,26,83*,85*,83*,83*,96*,88*,78*
N#CCCCC#Cc1ccc2c(c1)COc1c3ccccc3nn1-2,x,89*,12,13,90*,93*,51*,96*,66*,68*,13
COc1ccc(/C=C/C(=O)Nc2ccccc2C(=O)O)cc1,46*,96*,3,-4,93*,95*,97*,97*,100*,96*,96*
COc1cccc(NC(=O)c2ccc(NC(=O)C(C)C)cc2)c1,2,75*,31,9,55*,73*,13,56*,85*,74*,0
Cc1nc(Nc2ccccc2)sc1C(=O)c1ccccc1,-1,5,-20,-20,-8,-7,x,x,x,x,x
O=C(Cn1nnc2ccccc2c1=O)N[C@@H](Cc1ccccc1)C(=O)O,5,2,-2,14,-6,-23,x,x,x,x,x
Cc1ccc(Cn2ccsc2=NC(=O)COC(=O)c2ccc(O)cc2O)cc1,-1,23,41,-3,41,74*,57*,55*,79*,25,46
Cc1cnc2c(c1)C(=O)c1ccccc1-2,9,2,12,18,-4,-14,x,x,x,x,x
CCOc1ccc(NC(=O)CSc2nnnn2C2CCCC2)cc1,-3,1,4,3,-1,-18,x,x,x,x,x
Cc1cccn2cc(CCNC(=O)c3cccs3)nc12,-1,7,6,18,-3,6,x,x,x,x,x
NC(c1csc(Nc2cnccn2)n1)c1ccccc1Cl (stereo not given),x,x,x,-71,x,x,x,x,x,x,x
SMILES,HSP90 refold inh,SENP7 block,Platelet DG rel,SENP8 block-1,SENP8 block-2,SENP6 block,SENP8 conf,SENP6 conf,SENP7 confirm,Casp3 select,SENP luc ctr
O=C(Nc1ccc(N2CCCCCC2)cc1)c1ccc[nH]1,x,33,x,-5,56*,66*,11,9,-2,-1,35
Cc1ccccc1C(=O)NCCCNC(=O)c1ccccn1,-4,9,8,3,2,4,x,x,x,x,x
COc1ccc(/C=C2/SC(=S)N(CCC(=O)O)C2=O)cc1,8,85*,-8,13,98*,98*,98*,100*,104*,65*,81*
Cc1sc(NC(=O)c2ccc(Br)s2)c(C(N)=O)c1C,-3,51*,1,-54,26,76*,25,20,45,22,11
Clc1ccc(COn2c(-c3ccc(Cl)cc3)nc3ccccc32)cc1,-1,-5,-5,0,4,18,x,x,x,x,x
CC(=O)Nc1cc(-c2ccc(N)cc2)cn2c(-c3cccc(C(F)(F)F)c3)cnc12,x,x,x,-379,x,x,x,x,x,x,x
CC(=O)c1cccc(NC(=O)N(c2ccccc2)c2ccccc2)c1,0,-4,1,10,-2,11,x,x,x,x,x
Cc1cc(Cl)ccc1NC(=S)N1CCN(C(=O)c2ccco2)CC1,-2,5,-6,9,-9,-13,x,x,x,x,x
CC(Sc1nnc(C(C)Oc2ccccc2F)o1)C(=O)NCc1ccc2c(c1)OCO2 (stereo not given),x,5,x,6,-4,16,x,x,x,x,x

# Screening data (PubChem BioAssay)
